In paper PMC5540273 (PLoS ONE, 2017):
Like-named read-outs stand apart in the source and are kept apart here.

Tests used:
NIM1 = test system: T1, NIM1; settings: concentration: 1 μM, replicates: in singlicate; n = 1
T1 construct: gene MGC42105

NLK = settings: concentration: 1 μM, replicates: in singlicate; n = 1
OSR1 = test system: T2, OSR1; settings: concentration: 1 μM, replicates: in singlicate; n = 1
T2 construct: gene OXSR1

PAK1 = settings: concentration: 1 μM, replicates: in singlicate; n = 1
PAK2 = settings: concentration: 1 μM, replicates: in singlicate; n = 1
PAK3 = settings: concentration: 1 μM, replicates: in singlicate; n = 1
PAK4 = settings: n = 1
PAK6 = settings: concentration: 1 μM, replicates: in singlicate; n = 1
PAK7 = settings: concentration: 1 μM, replicates: in singlicate; n = 1
PCTK1 = test system: T3, PCTK1; settings: concentration: 1 μM, replicates: in singlicate; n = 1
T3 construct: gene CDK16

PCTK2 = test system: T4, PCTK2; settings: concentration: 1 μM, replicates: in singlicate; n = 1
T4 construct: gene CDK17

PCTK3 = test system: T5, PCTK3; settings: concentration: 1 μM, replicates: in singlicate; n = 1
T5 construct: gene CDK18

PDGFRA = settings: concentration: 1 μM, replicates: in singlicate; n = 1
PDGFRB = settings: concentration: 1 μM, replicates: in singlicate; n = 1
PDPK1 = settings: concentration: 1 μM, replicates: in singlicate; n = 1
PFTAIRE2 = settings: concentration: 1 μM, replicates: in singlicate; n = 1
PFTK1 = test system: T6, PFTK1; settings: concentration: 1 μM, replicates: in singlicate; n = 1
T6 construct: gene CDK14

PHKG1 = settings: concentration: 1 μM, replicates: in singlicate; n = 1
PHKG2 = settings: concentration: 1 μM, replicates: in singlicate; n = 1
PIK3C2B = settings: concentration: 1 μM, replicates: in singlicate; n = 1
[1] = concentration: 1 μM, replicates: in singlicate
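Note: KINOMEscan kinase panel screen.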

SMILES: Cc1nn2c(=O)cc(N3CCO[C@H](C)C3)nc2n1Cc1cccc(Cl)c1Cl [GSK2373693]
- %Inh (NIM1): 11%
- %Inh (NLK): 78%
- %Inh (OSR1): 83%
- %Inh (PAK1): 2%
- %Inh (PAK2): 10%
- %Inh (PAK3): 36%
- %Inh (PAK4; [1]): 0%
- %Inh (PAK6): 52%
- %Inh (PAK7): 0%
- %Inh (PCTK1): 7%
- %Inh (PCTK2): 0%
- %Inh (PCTK3): 8%
- %Inh (PDGFRA): 1%
- %Inh (PDGFRB): 65%
- %Inh (PDPK1): 0%
- %Inh (PFTAIRE2): 9%
- %Inh (PFTK1): 5%
- %Inh (PHKG1): 0%
- %Inh (PHKG2): 0%
- %Inh (PIK3C2B): 99.4%

SMILES: Cc1cccc(Nc2nc(N[C@H]3CCCC[C@H]3N)ncc2C(N)=O)c1.Cl [GSK986310]
- %Inh (NIM1): 18%
- %Inh (NLK): 27%
- %Inh (OSR1): 33%
- %Inh (PAK1): 40%
- %Inh (PAK2): 70%
- %Inh (PAK3): 55%
- %Inh (PAK4; 1 µM): 95.4%
- %Inh (PAK6): 89%
- %Inh (PAK7): 99.5%
- %Inh (PCTK1): 10%
- %Inh (PCTK2): 17%
- %Inh (PCTK3): 24%
- %Inh (PDGFRA): 12%
- %Inh (PDGFRB): 80%
- %Inh (PDPK1): 3%
- %Inh (PFTAIRE2): 24%
- %Inh (PFTK1): 29%
- %Inh (PHKG1): 33%
- %Inh (PHKG2): 44%
- %Inh (PIK3C2B): 0%

SMILES: COc1ccc(C)c(Nc2ccnc(Nc3ccc(-c4cnc[nH]4)cc3)n2)c1.Cl [GW784041]
- %Inh (NIM1): 0%
- %Inh (NLK): 13%
- %Inh (OSR1): 0%
- %Inh (PAK1): 0%
- %Inh (PAK2): 12%
- %Inh (PAK3): 20%
- %Inh (PAK4; [1]): 6%
- %Inh (PAK6): 10%
- %Inh (PAK7): 0%
- %Inh (PCTK1): 0%
- %Inh (PCTK2): 10%
- %Inh (PCTK3): 2%
- %Inh (PDGFRA): 0%
- %Inh (PDGFRB): 76%
- %Inh (PDPK1): 0%
- %Inh (PFTAIRE2): 0%
- %Inh (PFTK1): 0%
- %Inh (PHKG1): 0%
- %Inh (PHKG2): 8%
- %Inh (PIK3C2B): 0%

SMILES: CN(C)CCOc1ccc(-c2cc(-c3ccc(Cl)c(O)c3)c(-c3ccncc3)[nH]2)cc1.Cl.Cl [SB-684387]
- %Inh (NIM1): 40%
- %Inh (NLK): 66%
- %Inh (OSR1): 7%
- %Inh (PAK1): 8%
- %Inh (PAK2): 6%
- %Inh (PAK3): 0%
- %Inh (PAK4; [1]): 0%
- %Inh (PAK6): 0%
- %Inh (PAK7): 20%
- %Inh (PCTK1): 1%
- %Inh (PCTK2): 13%
- %Inh (PCTK3): 1%
- %Inh (PDGFRA): 12%
- %Inh (PDGFRB): 30%
- %Inh (PDPK1): 0%
- %Inh (PFTAIRE2): 20%
- %Inh (PFTK1): 19%
- %Inh (PHKG1): 0%
- %Inh (PHKG2): 0%
- %Inh (PIK3C2B): 10%
